Screens (PubChem BioAssay)
KB-3-1 cytotox: kills parental KB-3-1 adenocarcinoma cells; KB-3-1 viability, CellTiter-Glo ATP luminescence, 72 h; 400,000 compounds, 1.4% hits; Potency, µM (doses to about 46.1 µM), most hits filed as cytotoxic; note: nearly all actives have a fitted effect of over 60% in size
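Parental KB-3-1 viability, qHTS format: 72 h compound exposure, 37 °C; CellTiter-Glo; media-only wells and DMSO plates as controls; concentration-effect fits on corrected data.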
KB-V1 cytotox: KB-V1 MDR subline cytotoxicity | KB-V1 MDR cells viability, CellTiter-Glo, 72 h | Potency, µM (top dose mostly 46.1 µM), hits mostly cytotoxic | 400,000 compounds, 3.4% hits | AID 1347076; note: nearly all actives have a fitted effect of over 60% in size
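Compound-treated KB-V1 multidrug-resistant cells, 72 h, 37 degrees C; viability by CellTiter-Glo. Fitted qHTS curves give the values.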
TGFb inhibitor: blocks TGF-b signaling | HepG2 CAGA-GFP TGF-b/SMAD3 reporter, GFP fluorescence, 18 h; TGF-beta stimulated, 500 pg/mL final | Potency, µM (highest dose often 46.1 µM), usual class: inhibitors | 410,000 compounds, 1.2% hits; note: nearly all actives have a fitted effect of over 65% in size
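TGF-beta reporter screen: HEPG2 CAGA-GFP, 1% FBS, 500 pg/mL TGF-beta final, 18 h; per-cell GFP summed per well; curves fitted and categorized by class.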
HepG2 tox: HepG2 cytotoxicity, counter-screen for TGF-b inhibitors; Potency, µM (titrated, usually from 46.1 µM), hits mostly cytotoxic; AID 588856; HepG2 CAGA-GFP viability, ATP luminescence, 18 h; 410,000 compounds, 0.76% hits
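HepG2 CAGA-GFP cells (1000/well, DMEM with 1% FBS) received compound, then TGF-beta at 500 pg/mL final, and were incubated 18 hours at 37 degrees C. Viability was read by CellTiter-Glo luminescence. Media-only wells were set as complete cell-killing and DMSO as no toxicity.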
ATXN viability: cell viability loss in ATXN counter-screen. S2 cells (HEK-293 line with an ATXN2-luciferase reporter) viability, CellTiter-Fluor protease fluorescence, 24 h. Potency, µM (titrated, usually from 56.7 µM), hits mostly cytotoxic. 400,000 compounds, 0.49% hits. AID 651635; note: nearly all actives have a fitted effect of over 40% in size
ATXN2 expr inh: inhibitors of ATXN2 expression | Potency, µM (titrated, usually from 57 µM), actives largely listed as inhibitors | HEK-293 ATXN2-luciferase reporter, luminescence, 24 h | 360,000 compounds, 0.72% hits; note: nearly all actives have a fitted effect of over 55% in size
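qHTS (up to 57 uM final) was run with 24 h compound exposure of reporter cells at 37 °C. Each well was multiplexed: SteadyGlo luminescence measured ATXN2-luciferase expression after a fluorogenic Gly-Phe-AFC viability readout (25 uM final).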
Numbers stand for hits; - = inactive; ? = inconclusive; . = not tested or not shown; ! = not active in a repeat; [ ] = dose if it differs, or a comment. Sampled rows, rich in hits. Any-hit rate of the full collection: about 5.9%. Calls come from the whole dose curve; as a rule, active = well fitted curve in the direction sought with a large enough effect; inconclusive = small, poorly fitted or top-dose-only effect, or another doubt; inactive = no such curve, though single readings can be large; an effect the other way counts as inactive or inconclusive.

SMILES	KB-3-1 cytotox	KB-V1 cytotox	TGFb inhibitor	HepG2 tox	ATXN viability	ATXN2 expr inh
c1cncc(-c2nnc3sc(-c4ccco4)nn23)c1	-	-	-	-	-	-
CC(C)COc1ccc(CSCCNC(=S)Nc2ccccc2)cc1	-	26µM	?	-	-	-
Nc1nc2ncccn2c1-c1ccc(F)c(F)c1	-	-	.	.	.	.
Cc1ccc(C(=O)NC(=S)N2CCN(c3ccc([N+](=O)[O-])cc3)CC2)cc1	-	23.1µM	-	-	-	-
CC(C)(C)NC(=O)C(c1ccco1)N(Cc1ccc(F)cc1)C(=O)c1snc(C(N)=O)c1N (centres undefined)	-	18.4µM	-	-	-	-
O=S(=O)(NCC(c1ccco1)N1CCN(c2ccccc2)CC1)c1ccccc1 (centres undefined)	.	.	-	-	.	.
CCOc1ccccc1N(C(=O)c1snc(C(N)=O)c1N)C(C(=O)NCCC(C)C)c1ccco1 (centres undefined)	-	13µM	-	-	-	-
COc1ccc(NC(=O)CCc2ccccc2)cc1NC(=O)c1ccco1	-	7.3µM	-	-	-	-
CSc1ccccc1C(=O)NCC1Cc2cc(F)cc(-c3cnccn3)c2O1 (centres undefined)	.	.	.	.	-	.
CCCC1=C(C(=O)OCC)C(/C=C/c2ccccc2)n2ncnc2N1 (centres undefined)	8.9µM	?	-	-	-	-
O=C(Nc1cc(N2CCOCC2)ncn1)c1ccc(F)cc1	16.4µM	-	-	-	-	?
CC1(C(=O)NCc2ccccc2)Cc2c(-c3cccc(C(F)(F)F)c3)ccnc2O1 (centres undefined)	16.4µM	6.51µM	?	-	-	-
CC1CCCCN1C(=O)C1CCN(c2nc(-c3ccccc3)nc3c2CCC3)CC1 (centres undefined)	21µM	-	-	-	?	?
Cc1cccc(C2=NN(c3ccccc3)[C@@H](C(=O)N3CCOC3=O)[C@@H]2c2ccc(F)cc2)c1	-	-	18µM	-	.	-
O=[N+]([O-])c1ccc(O/N=[N+](\[O-])N2CCCCC2)c([N+](=O)[O-])c1	.	.	-	-	.	.
CC1CC=CC2C1C(=O)N(Cc1ccccc1)C2c1ccc(F)c(Br)c1 (centres undefined)	.	.	?	-	.	.
CCOc1cc(-c2ccc(OC(=O)c3ccccc3F)cc2)cc(=O)c2c(C)oc(C)c12	.	.	-	-	.	.
CCc1ccc2oc(-c3ccc(C)c(NC(=O)c4cc([N+](=O)[O-])ccc4N4CCOCC4)c3)nc2c1	-	-	-	-	-	-
CC1=CC(C)(C)N2C(=O)C3(C(C#N)=C(N)OC4=C3C(=O)CCC4)c3c(C)c(C)cc1c32 (centres undefined)	-	-	-	-	-	-
CN(C)CCN1C(=O)c2cccc3cc([N+](=O)[O-])cc(c23)C1=O	8.2µM	2.6µM	6.3µM	-	?	?
CCN(CCC(=O)O)c1ccc(/C=C/c2ccnc3ccccc23)cc1	-	-	-	-	.	.
CCC(C)NC(=O)CC(NS(=O)(=O)c1ccc(C)cc1)c1ccc(OC)cc1 (centres undefined)	-	8.2µM	?	-	-	-
CN1Cc2c(N3CCOCC3)nc3sc(C(=O)c4ccc(Br)cc4)c(N)c3c2CC1(C)C	?	?	?	10µM	.	?
CCCCOc1ccc(C(=O)NCc2cn3cccc(C)c3n2)cc1	.	.	-	-	.	.
N#Cc1nc(Cc2ccccc2)oc1NCc1ccccc1	-	?	?	-	-	-
SMILES	KB-3-1 cytotox	KB-V1 cytotox	TGFb inhibitor	HepG2 tox	ATXN viability	ATXN2 expr inh
CCOC(=O)CN(C(=O)COc1nc(-c2ccccc2)cc(C)c1C#N)c1ccccc1C	3.7µM	-	-	-	?	.
C=CCn1c(-c2ccc(OC)c(OC)c2)n[nH]c1=S	?	16.4µM	-	-	-	-
Cc1ccc(NC(=O)/C=C/c2ccc(Cl)cc2)nc1	-	-	-	-	-	-[11.3 µM]
O=C1CCCc2[nH]c(=O)c(C(=O)NCc3ccccc3)cc21	-	-	-	-	.	.
COC(=O)c1ccccc1NC(=S)N(Cc1ccc2c(c1)OCO2)Cc1cc2cc(OC)ccc2[nH]c1=O	-	18.4µM	?	-	-	-
O=c1[nH]c(/C(Cl)=C/c2cc(Cl)ccc2O)nc2cc(Cl)ccc12	?	15µM	-	-	?	-
CCCCOc1ccc(C(=O)Nc2cccc(C)n2)cc1	?	16.4µM	-	-	-	-
CCC(=O)NC(c1ccc(C)cc1)c1ccc2cccnc2c1O (centres undefined)	?	?	?	-	?	?
COc1ccc(NC(=O)C2CCN(S(=O)(=O)c3ccc4c(c3)CCCC(=O)N4)CC2)cc1OC	-	-	-	-	-	-
O=C(Nc1ccc2nc(-c3ccccn3)c(-c3ccccn3)nc2c1)N1CCCC1	-	-	-	-	.	.
CCc1ccc2c(c1)/C(=C/C(=O)c1cccs1)C(=O)N2	?	?	?	11µM	.	?
CCc1ccc(/C=C2\SC(=S)N(CCCC(=O)Nc3ccccc3C(=O)O)C2=O)cc1	-	?	-	-	-	-
NC(=O)CC(NC(=O)Cc1ccc(Br)cc1)c1ccc(N2CCN(c3ccc(F)cc3)CC2)c([N+](=O)[O-])c1 (centres undefined)	-	-	?	11µM	?	?
C=CC1=C(C(=O)O)N2C(=O)[C@@H](NC(=O)/C(=N/OCC(=O)O)c3csc(N)n3)[C@H]2SC1 (stereo in doubt)	.	.	.	.	-	.
CC1=CC(C)(C)Nc2ccc(OC(=O)C(C)N3C(=O)c4ccccc4C3=O)cc21 (centres undefined)	?	?	17.8µM	-	.	?
O=C(CN(Cc1ccc(Cl)c(Cl)c1)S(=O)(=O)c1ccccc1)N/N=C\c1ccc2c(c1)OCO2	?	21µM	?	-	-	-
c1ccc2c(-c3nc4ccccc4[nH]3)cccc2c1	21µM	4.6µM	-	-	?	.
CCOC(=O)c1c(C)[nH]c(C(=O)OCC(=O)Nc2cc(Cl)ccc2OC)c1C	-	9.2µM	?	-	-	-
